An excerpt weighted towards active compounds, which were near 3.5% of everything screened.
TEAD-YAP inh = TEAD-YAP interaction inhibition, primary screen, TEAD-YAP interaction inhibitor project, luminescence, HEK-TIYL cells. TEAD-Gal4/YAP UAS-luciferase luminescence. AID 1259422, 2018. inhibition, % at 9.12 µM. actives 1.4% (n = 640,000); in the data active = inhibition above about 32%
MITF inh = MITF inhibitors, primary screen, biochemical, AlphaScreen, human; Microphthalmia-associated transcription factor (Homo sapiens), O75030; AlphaScreen MITF homodimerization, bead proximity signal; inhibition, % at 2.6 µM; actives 0.91% (n = 650,000); in the data active = inhibition above about 50%
Target sequence (O75030 whole entry, looked up): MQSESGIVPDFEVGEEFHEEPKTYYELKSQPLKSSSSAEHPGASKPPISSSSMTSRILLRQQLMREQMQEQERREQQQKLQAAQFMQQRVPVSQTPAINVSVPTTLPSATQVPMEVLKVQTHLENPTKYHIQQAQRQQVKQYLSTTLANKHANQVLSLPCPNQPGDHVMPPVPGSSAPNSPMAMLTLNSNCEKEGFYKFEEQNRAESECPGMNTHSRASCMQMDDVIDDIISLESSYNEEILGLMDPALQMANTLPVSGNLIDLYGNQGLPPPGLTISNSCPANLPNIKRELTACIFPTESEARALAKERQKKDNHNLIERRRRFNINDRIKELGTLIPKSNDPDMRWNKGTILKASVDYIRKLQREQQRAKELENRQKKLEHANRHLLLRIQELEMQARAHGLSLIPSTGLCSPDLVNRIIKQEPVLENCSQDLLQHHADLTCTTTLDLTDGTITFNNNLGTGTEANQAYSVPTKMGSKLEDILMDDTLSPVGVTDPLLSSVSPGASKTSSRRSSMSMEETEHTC
FBW7 act = FBW7 E3 ligase activators, primary screen, biochemical, AlphaScreen, human; normalized activity (activation), % at 26.1 µM; actives 0.13% (n = 650,000); F-box/WD repeat-containing protein 7 (Homo sapiens), Q969H0; AlphaScreen FBW7–phospho-cyclin E peptide binding, activator screen; AID 1259310, 2017; in the data active = normalized activity above about 1.9%;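 note: purified mutant Fbw7 with reduced substrate affinity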
GPR151 ag = activators of human GPR151, primary screen, cell-based, PathHunter beta-arrestin, luminescence | G-protein coupled receptor 151 (Homo sapiens), Q8TDV0 | activation, % at 11.2 µM | PathHunter beta-arrestin GPR151 cells | actives 1% (n = 650,000) | AID 1508602, 2020; in the data active = activation above about 4.9%
MITF confirm = MITF inhibitors, retest of hits, confirmation, biochemical, AlphaScreen, triplicate; shares compounds with MITF inh; AlphaScreen MITF homodimerization, biotin/His-MITF beads; inhibition, % at 2.6 µM; actives 16% (n = 4,700); AID 1259372, 2018;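 active = inhibition above a cutoff derived from the DMSO control wells, cut at about 28% in these data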;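 note: inhibitors lower the bead chemiluminescence by keeping MITF from dimerizing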
AS interf DR = AlphaScreen optical interference compounds, dose response, counter-screen, biochemical, HTS; shares compounds with MITF inh; AlphaScreen optical interference counterscreen, cell-free; IC50, µM; actives 6% (n = 480); AID 1259373, 2018; call rule not given here
AlphaScreen intf2 = AlphaScreen optical interference compounds, counter-screen for MITF inhibitor project, biochemical, triplicate. inhibition, % at 2.6 µM. shares compounds with MITF inh. LysRS AlphaScreen counterscreen, signal interference. actives 7.6% (n = 4,700);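 active = inhibition above a cutoff derived from the DMSO control wells, cut at about 30% in these data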
Hits are given with their value; i = inactive; nt = no result shown.

SMILES	TEAD-YAP inh	MITF inh	FBW7 act	GPR151 ag	MITF confirm	AlphaScreen intf2	others
CC(Cc1ccccc1)[n+]1cc(NC([O-])=NCC(=O)O)on1 (stereo not drawn)	i	i	i	i	nt	nt
CCC(CC)N1CCN(Cc2cccc(F)c2)CC1	i	73	i	i	i	i
CCOC(=O)C1=C(N)Oc2c(c(=O)oc3ccccc23)C1c1cccc([N+](=O)[O-])c1 (stereo not drawn)	i	i	i	i	nt	nt
COc1ccc(OC)c(CN2CCN(C(=O)COc3ccc(Br)cc3)CC2)c1	i	80	i	i	i	i
O=C1CC(=O)N(c2cccc(Br)c2)C(=S)N1	i	i	i	i	nt	nt
COc1ccccc1N1CCN(Cc2ccccc2C#N)CC1	i	55	i	i	i	i
COc1cc(OC)c(OC)cc1CN1CCN(C(C)C)CC1	i	68	i	i	i	i
CN(C)[C@@H]1C(=O)C(C(N)=O)=C(O)[C@@]2(O)C(=O)C3=C(O)c4c(O)ccc(Cl)c4[C@@](C)(O)[C@H]3C[C@@H]12	i	i	i	i	nt	nt
COc1ccc(CCNCc2cccnc2)cc1OC	i	70	i	i	i	i
CCC(C)N1CCN(Cc2ccccc2)CC1 (stereo not drawn)	i	66	i	i	i	i
OCCN1CCN(Cc2ccc(F)c(Br)c2)CC1	i	73	i	i	i	i
COc1ccc(N2C(=O)/C(=C\c3ccc(C)o3)C(=O)NC2=S)cc1	i	i	i	i	nt	nt
CN1CCN(Cc2ccc3c(c2)OCO3)CC1	i	i	i	i	nt	nt
CN(N=O)c1cc(O)ccc1O	i	78	i	i	62	i	AS interf DR=i
COc1cccc(CN2CCN(Cc3ccc(Cl)cc3)CC2)c1	i	79	i	i	i	i
COC(=O)C(NC(=O)CNC(=O)C(C)NC(=O)C(N)Cc1ccc(O)cc1)C(C)C (stereo not drawn)	i	i	i	i	nt	nt
COc1ccccc1OCC(=O)N1CCN(Cc2nc3ccccc3[nH]2)CC1	i	75	i	i	i	i
Brc1cccc(CN2CCN(Cc3ccc4c(c3)OCO4)CC2)c1	i	64	i	i	i	i
COCC1CCCN(CC(=O)Nc2cccnc2)C1 (stereo not drawn)	i	75	i	i	i	i
CCOC(=O)c1nc2ccccc2c(=O)n1-c1ccc(Cl)c(Cl)c1	i	i	i	i	nt	nt
O=C(CN1CCOCC1)c1cccc2ccccc12	i	56	i	i	i	i
CC(C)(C)n1cc(C(=O)c2ccccc2O)cn1	i	i	i	i	nt	nt
N=C1c2ccccc2CN1c1ccc(Cl)cc1	i	i	i	i	nt	nt
CC(=O)[C@H]1CCC2C3CC[C@H]4C[C@H](O)CC[C@]4(C)C3CC[C@@]21C (stereo partly drawn)	i	i	i	i	nt	nt
O=C1NC2(CCNCC2)N=C1c1ccccc1	i	i	i	i	nt	nt
SMILES	TEAD-YAP inh	MITF inh	FBW7 act	GPR151 ag	MITF confirm	AlphaScreen intf2	others
CCOc1cc(CN2CCN(C(CC)CC)CC2)ccc1OC	i	78	i	i	i	i
Fc1cccc(CN2CCN(Cc3cccc(F)c3)CC2)c1	i	68	i	i	i	i
Cc1nc(C)n(-c2ccc(Nc3cc(-c4cn[nH]c4)ccn3)cc2)n1 (tested in a mixture with another compound)	i	i	i	i	nt	nt
FC(F)(F)c1ccccc1CNCCc1ccc2c(c1)OCO2	i	55	i	i	i	i
CCOc1ccc(C=C2C(=O)NC(=S)NC2=O)cc1OCC	i	i	i	i	nt	nt
CCC(CC)N1CCN(Cc2cccc(OC)c2)CC1	i	73	i	i	i	i
Cc1ccc(N2CCN(Cc3ccccc3[N+](=O)[O-])CC2)cc1	i	i	i	i	nt	nt
OCCN1CCN(Cc2ccc(Br)cc2)CC1	i	67	i	i	i	i
OCCN1CCN(Cc2ccc(Cl)cc2Cl)CC1	i	51	i	i	i	i
Cc1ccccc1CN1CCN(Cc2ccc3c(c2)OCO3)CC1	i	58	i	i	i	i
CCc1ccc(CN2CCN(Cc3ccccc3Cl)CC2)cc1	i	68	i	i	i	i
Nc1ccc(Br)cc1C(=O)c1ccc(F)cc1	i	i	i	i	nt	nt
COc1ccc(-n2c(/C=C/c3ccccc3)nc3ccccc3c2=O)cc1	i	i	i	i	nt	nt
O=[N+]([O-])c1ccc(Cl)c(N2CCNCC2)c1	i	i	i	i	nt	nt
CC(C)N1CCN(C2CC3CCC2C3)CC1 (stereo not drawn)	i	61	i	i	i	i
Cc1ccc(OCC(=O)N2CCN(Cc3cccc(C)c3)CC2)cc1	i	51	i	i	i	i
CCN(CC)P1(=S)C(N(C)C)=Nc2ccc(Br)cc21 (stereo not drawn)	i	i	i	i	nt	nt
Brc1cccc(CN2CCN(Cc3cccc(Br)c3)CC2)c1	i	77	i	i	i	i
CCCC(=O)c1cc(F)c(N2CCNCC2)cc1C	i	i	i	i	nt	nt
COc1ccc(Sc2ccc(C=C3C(=O)NC(=O)NC3=O)o2)cc1	i	i	i	i	nt	nt
Fc1ccc(CN2CCN(Cc3cccc(Cl)c3)CC2)cc1	i	68	i	i	i	i
CN1CC=C(c2noc(CCC(=O)N3CCN(c4ncccn4)CC3)n2)CC1	i	i	i	i	nt	nt
Cc1cccc(CN2CCN(Cc3ccccc3F)CC2)c1	i	79	i	i	i	i
OCCN1CCN(Cc2cccc(Br)c2)CC1	i	91	i	i	i	i
CCOC(=O)C1C2NC(=S)N(CCOC)C1(C)Oc1c(OCC)cccc12 (stereo not drawn)	i	i	i	i	nt	nt
SMILES	TEAD-YAP inh	MITF inh	FBW7 act	GPR151 ag	MITF confirm	AlphaScreen intf2	others
C=CCN1C(=O)/C(=C\c2ccc(C)o2)C(=O)NC1=S	i	i	i	i	nt	nt
COc1ccc(CN2CCN(c3ccccc3F)CC2)cc1OC	i	52	i	i	i	i
CC(C)Sc1ccc(CC(=O)N2CCN(Cc3nc4ccccc4n3C)CC2)cc1	i	55	i	i	i	i
CC12CN3CCN(C1)CC(c1ccccc1)(C3)C2=O	i	i	i	i	nt	nt
CCN1CCN(Cc2ccc(Cl)c(Cl)c2)CC1	i	i	i	i	nt	nt
CC1(C)CN=C(Nc2ccc(OC(F)(F)F)cc2)S1	i	i	i	i	nt	nt
N=C1c2ccccc2CN1Cc1ccccc1	i	i	i	i	nt	nt
COc1cc(/C=C\c2ccc(OC)c(O)c2)cc(OC)c1	nt	i	nt	i	nt	nt
c1cc2c(cc1-c1ccc3c(c1)OCO3)COC1(CCNCC1)O2	i	i	i	i	nt	nt
O=[N+]([O-])c1ccccc1CN1CCN(Cc2ccc(F)cc2)CC1	i	68	i	i	i	i
OCCN1CCN(Cc2ccc(Cl)c(Cl)c2)CC1	i	83	i	i	i	i
